From the supplement of paper PMC10849652
About 7,900 targets were measured; listed, in parts, are those with a hit and a random draw of the rest. About 0.6% of all pairs of compound and target were hits. Values without a mark were called inactive.

Experiments:
Assay in all cases: log2 fold change, soluble protein after heating vs DMSO (PISA); higher = thermal stabilisation; K562 cells, 10 uM, 30 min; active = over 0.2 and 3.5 SD of the protein, either way, in both replicates (recomputed)
[1] = compound: NC(=O)c1cnc(N[C@@H]2CCCC[C@@H]2N)nc1Nc1cccc(-n2nccn2)c1
Procedure, shortened: (§1)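 K562 cells at 2×10^6 cells/mL were treated with 10 μM compound for 30 min. Aliquots were heated for 3 min across 48°C-58°C, pooled, and extracted in PBS with 0.5% NP-40 at 4°C; soluble protein was the supernatant after 21,000xg for 90 min. Soluble protein was quantified by TMTpro 16plex LC-MS/MS with channel sums equalised, and reported as log2 fold change in thermal stability against DMSO controls, with values from duplicates.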

[2] = compound: NC1(c2ccc(-c3nc4ccn5c(=O)[nH]nc5c4cc3-c3ccccc3)cc2)CCC1
Procedure, shortened: as §1

[3] = compound: NCC(=O)Nc1ccc(-n2nc(C(F)(F)F)cc2-c2ccc3c(ccc4ccccc43)c2)cc1
Procedure, shortened: as §1

vorinostat = compound: O=C(CCCCCCC(=O)Nc1ccccc1)NO [vorinostat]
Procedure, shortened: as §1

citarinostat = compound: O=C(CCCCCCNC(=O)c1cnc(N(c2ccccc2)c2ccccc2Cl)nc1)NO [citarinostat]
Procedure, shortened: as §1

silmitasertib = compound: O=C(O)c1ccc2c(c1)nc(Nc1cccc(Cl)c1)c1ccncc12 [silmitasertib]
Procedure, shortened: as §1

[4] = compound: O=C1NC(=O)C(c2cnc3ccccn23)=C1c1cn2c3c(cc(F)cc13)CN(C(=O)N1CCCCC1)CC2
Procedure, shortened: as §1

[5] = compound: c1cc(OCCN2CCCCC2)cc(-c2n[nH]c3ccc(-c4nnc[nH]4)cc23)c1
Procedure, shortened: as §1

entospletinib = compound: c1cn2cc(-c3ccc4cn[nH]c4c3)nc(Nc3ccc(N4CCOCC4)cc3)c2n1 [entospletinib]
Procedure, shortened: as §1

[6] = compound: NC(=O)Nc1cc(-c2cccc(F)c2)sc1C(=O)N[C@H]1CCCNC1
Procedure, shortened: as §1

entinostat = compound: Nc1ccccc1NC(=O)c1ccc(CNC(=O)OCc2cccnc2)cc1 [entinostat]
Procedure, shortened: as §1

UniProt Q96LZ7, sequence (Q96LZ7 whole entry, looked up): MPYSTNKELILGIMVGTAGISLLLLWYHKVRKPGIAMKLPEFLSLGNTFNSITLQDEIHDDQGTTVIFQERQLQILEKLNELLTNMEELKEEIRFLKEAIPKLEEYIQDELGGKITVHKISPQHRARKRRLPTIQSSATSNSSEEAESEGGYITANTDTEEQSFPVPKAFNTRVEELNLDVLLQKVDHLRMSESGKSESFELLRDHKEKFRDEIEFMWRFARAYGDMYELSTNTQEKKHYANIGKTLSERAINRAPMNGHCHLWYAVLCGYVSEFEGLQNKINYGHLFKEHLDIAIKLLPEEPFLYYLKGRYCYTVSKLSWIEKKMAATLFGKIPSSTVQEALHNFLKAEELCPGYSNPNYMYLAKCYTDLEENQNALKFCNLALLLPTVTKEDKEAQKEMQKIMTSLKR
UniProt P60602, sequence (P60602 whole entry, looked up): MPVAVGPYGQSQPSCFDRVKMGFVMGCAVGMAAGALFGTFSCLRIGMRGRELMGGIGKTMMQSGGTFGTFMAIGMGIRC
UniProt Q13464, sequence (Q13464 whole entry, looked up): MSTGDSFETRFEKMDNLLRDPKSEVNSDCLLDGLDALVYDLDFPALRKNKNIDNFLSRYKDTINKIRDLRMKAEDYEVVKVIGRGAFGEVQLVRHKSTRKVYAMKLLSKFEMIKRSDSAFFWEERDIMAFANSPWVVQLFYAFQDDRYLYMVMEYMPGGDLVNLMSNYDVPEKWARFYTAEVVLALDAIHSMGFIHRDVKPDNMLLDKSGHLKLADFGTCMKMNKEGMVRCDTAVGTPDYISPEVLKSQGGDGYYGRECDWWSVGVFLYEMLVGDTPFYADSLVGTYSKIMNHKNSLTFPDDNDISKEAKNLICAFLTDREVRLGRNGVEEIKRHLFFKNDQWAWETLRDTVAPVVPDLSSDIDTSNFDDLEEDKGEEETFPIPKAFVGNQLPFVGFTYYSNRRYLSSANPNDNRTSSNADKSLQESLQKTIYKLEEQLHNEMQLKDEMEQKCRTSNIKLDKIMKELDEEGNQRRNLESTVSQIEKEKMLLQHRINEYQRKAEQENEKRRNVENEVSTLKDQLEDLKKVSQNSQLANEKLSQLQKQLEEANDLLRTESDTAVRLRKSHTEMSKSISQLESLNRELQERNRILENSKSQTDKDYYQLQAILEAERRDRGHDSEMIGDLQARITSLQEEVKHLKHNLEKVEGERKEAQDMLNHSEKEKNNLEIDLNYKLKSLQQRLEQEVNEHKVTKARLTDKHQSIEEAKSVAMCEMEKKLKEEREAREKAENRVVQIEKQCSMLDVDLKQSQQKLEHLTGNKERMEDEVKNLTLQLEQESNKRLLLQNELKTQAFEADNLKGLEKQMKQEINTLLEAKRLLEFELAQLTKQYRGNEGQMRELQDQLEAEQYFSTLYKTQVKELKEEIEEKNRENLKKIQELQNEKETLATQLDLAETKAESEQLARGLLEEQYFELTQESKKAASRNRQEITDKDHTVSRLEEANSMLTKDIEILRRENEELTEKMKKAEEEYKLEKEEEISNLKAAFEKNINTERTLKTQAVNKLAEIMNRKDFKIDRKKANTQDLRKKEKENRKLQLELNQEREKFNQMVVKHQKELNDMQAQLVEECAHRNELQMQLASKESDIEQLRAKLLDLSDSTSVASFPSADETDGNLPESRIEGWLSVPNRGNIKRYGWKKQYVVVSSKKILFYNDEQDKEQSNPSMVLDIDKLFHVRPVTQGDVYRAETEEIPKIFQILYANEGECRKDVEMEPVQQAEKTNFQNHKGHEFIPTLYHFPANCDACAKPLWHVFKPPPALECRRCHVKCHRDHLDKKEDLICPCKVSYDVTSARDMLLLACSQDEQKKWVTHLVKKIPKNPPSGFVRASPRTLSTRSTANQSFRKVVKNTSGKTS
UniProt Q02383, sequence (Q02383 whole entry, looked up): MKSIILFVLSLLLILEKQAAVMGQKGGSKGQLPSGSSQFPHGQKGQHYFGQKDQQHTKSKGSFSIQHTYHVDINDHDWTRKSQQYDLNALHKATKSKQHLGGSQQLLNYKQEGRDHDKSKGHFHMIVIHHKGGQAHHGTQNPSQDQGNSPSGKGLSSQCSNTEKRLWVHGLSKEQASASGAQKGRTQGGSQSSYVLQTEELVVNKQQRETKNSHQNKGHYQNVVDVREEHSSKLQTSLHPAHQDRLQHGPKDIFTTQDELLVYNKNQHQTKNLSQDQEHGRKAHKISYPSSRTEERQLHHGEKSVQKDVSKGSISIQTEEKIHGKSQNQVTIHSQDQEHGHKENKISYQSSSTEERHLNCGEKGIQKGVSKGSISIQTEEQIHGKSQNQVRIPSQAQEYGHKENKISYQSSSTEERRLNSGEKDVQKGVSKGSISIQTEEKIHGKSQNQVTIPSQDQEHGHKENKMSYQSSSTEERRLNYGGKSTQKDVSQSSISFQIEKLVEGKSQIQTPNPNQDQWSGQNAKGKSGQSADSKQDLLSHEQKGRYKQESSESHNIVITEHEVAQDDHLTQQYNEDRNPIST
UniProt Q86UA6, sequence (Q86UA6 whole entry, looked up): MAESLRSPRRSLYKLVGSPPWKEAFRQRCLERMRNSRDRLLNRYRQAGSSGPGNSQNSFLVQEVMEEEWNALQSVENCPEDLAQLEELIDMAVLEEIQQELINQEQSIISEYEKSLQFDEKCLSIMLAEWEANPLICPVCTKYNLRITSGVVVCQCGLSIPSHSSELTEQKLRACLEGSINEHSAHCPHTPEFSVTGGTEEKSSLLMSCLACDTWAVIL
UniProt P78332, sequence (P78332 whole entry, looked up): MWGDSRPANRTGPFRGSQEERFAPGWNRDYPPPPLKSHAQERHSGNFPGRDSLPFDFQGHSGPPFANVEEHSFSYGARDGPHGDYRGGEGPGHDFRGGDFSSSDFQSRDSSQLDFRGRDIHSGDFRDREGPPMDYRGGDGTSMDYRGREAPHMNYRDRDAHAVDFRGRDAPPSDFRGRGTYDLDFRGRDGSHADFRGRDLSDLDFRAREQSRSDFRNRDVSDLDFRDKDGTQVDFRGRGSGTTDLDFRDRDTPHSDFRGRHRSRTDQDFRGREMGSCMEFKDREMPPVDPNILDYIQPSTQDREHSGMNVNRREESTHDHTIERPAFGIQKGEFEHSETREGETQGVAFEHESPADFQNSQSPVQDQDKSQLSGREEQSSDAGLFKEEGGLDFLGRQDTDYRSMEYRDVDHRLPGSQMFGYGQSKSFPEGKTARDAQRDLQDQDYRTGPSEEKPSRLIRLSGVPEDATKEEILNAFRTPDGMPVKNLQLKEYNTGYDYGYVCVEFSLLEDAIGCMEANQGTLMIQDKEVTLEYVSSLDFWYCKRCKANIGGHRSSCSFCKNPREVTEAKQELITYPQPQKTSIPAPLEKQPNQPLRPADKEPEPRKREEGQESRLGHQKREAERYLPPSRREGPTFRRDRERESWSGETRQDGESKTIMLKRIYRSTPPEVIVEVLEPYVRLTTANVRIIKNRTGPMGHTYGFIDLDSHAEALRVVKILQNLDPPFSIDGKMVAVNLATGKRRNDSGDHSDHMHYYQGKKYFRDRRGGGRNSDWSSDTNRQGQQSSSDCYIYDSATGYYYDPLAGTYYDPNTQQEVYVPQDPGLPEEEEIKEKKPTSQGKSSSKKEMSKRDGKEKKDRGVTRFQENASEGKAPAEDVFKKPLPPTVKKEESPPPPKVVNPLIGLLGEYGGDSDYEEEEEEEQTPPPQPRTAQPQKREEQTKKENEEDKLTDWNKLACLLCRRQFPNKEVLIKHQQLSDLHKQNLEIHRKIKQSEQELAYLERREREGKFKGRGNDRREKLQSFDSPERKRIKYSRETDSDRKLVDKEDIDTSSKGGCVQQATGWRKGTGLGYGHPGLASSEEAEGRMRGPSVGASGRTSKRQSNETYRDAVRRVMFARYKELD
UniProt Q8IZE3, sequence (Q8IZE3 whole entry, looked up): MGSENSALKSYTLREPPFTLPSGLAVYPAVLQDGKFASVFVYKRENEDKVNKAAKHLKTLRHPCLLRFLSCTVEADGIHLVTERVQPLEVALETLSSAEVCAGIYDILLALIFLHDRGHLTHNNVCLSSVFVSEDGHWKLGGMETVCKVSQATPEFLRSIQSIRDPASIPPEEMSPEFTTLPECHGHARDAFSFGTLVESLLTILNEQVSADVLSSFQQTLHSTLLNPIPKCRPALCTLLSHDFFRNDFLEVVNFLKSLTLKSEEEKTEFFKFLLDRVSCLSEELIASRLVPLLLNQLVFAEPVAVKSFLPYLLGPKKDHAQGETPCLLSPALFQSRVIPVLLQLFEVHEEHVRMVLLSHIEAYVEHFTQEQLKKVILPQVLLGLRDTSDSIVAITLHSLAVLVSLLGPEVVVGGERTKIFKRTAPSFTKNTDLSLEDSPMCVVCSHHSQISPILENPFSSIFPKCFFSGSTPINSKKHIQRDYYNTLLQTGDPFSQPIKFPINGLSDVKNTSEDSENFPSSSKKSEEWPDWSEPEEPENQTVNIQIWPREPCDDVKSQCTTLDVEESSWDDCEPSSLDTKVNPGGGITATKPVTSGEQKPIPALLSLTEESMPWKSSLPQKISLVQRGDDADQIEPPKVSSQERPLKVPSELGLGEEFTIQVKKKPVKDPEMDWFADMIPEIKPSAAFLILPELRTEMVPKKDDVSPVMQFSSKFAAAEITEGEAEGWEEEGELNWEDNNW
UniProt Q5VUM1, sequence (Q5VUM1 whole entry, looked up): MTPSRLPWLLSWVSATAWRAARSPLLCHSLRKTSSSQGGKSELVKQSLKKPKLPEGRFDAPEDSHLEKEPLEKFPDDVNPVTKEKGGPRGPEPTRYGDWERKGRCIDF
UniProt O95716, sequence (O95716 whole entry, looked up): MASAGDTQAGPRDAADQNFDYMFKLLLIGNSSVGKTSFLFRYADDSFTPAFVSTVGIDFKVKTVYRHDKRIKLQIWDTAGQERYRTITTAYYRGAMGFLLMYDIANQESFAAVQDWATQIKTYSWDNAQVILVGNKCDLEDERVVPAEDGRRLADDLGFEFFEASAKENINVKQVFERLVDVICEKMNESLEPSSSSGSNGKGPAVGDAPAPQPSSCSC

Target | log2 fold change [1] | log2 fold change [2] | log2 fold change [3] | log2 fold change (vorinostat) | log2 fold change (citarinostat) | log2 fold change (silmitasertib) | log2 fold change [4] | log2 fold change [5] | log2 fold change (entospletinib) | log2 fold change [6] | log2 fold change (entinostat)
RALGPS2 (UniProt Q86X27) | 0.258 | -0.08 | 0.175 | 0.074 | 0.219 | 0.089 | 0.34 | -0.153 | -0.153 | – | –
RMDN2 isoform 2 (UniProt Q96LZ7) | – | -0.018 | 0.116 | – | – | -0.275 | – | – | – | – | –
SDC3 (UniProt O75056) | -0.016 | – | 0.026 | 0.211 | 0.354 | – | 0.09 | 0.174 | -0.853 (active) | 0.044 | 0.035
SCLT1 (UniProt Q96NL6) | – | -0.057 | -0.077 | 0.064 | – | -0.01 | – | – | – | -0.007 | -0.023
SAFB2 (UniProt K7EQU4) | – | – | – | – | – | – | 0.007 | – | – | – | –
ROCK1 (UniProt Q13464) | 0.054 | -0.09 | -0.029 | 0.029 | 0.068 | – | -0.054 | – | -0.009 | – | -0.002
RNF220 isoform 3 (UniProt Q5VTB9) | 0.115 | – | – | – | – | – | – | – | – | – | –
RBM6 (UniProt P78332) | -0.06 | 0.222 | – | -0.012 | – | 0.017 | – | – | – | 0.099 | -0.317
ROMO1 (UniProt P60602) | 0.046 | -0.051 | – | -0.013 | 0.072 | 0.032 | 0.062 | -0.042 | 0.045 | -0.105 | 0.011
SCYL3 isoform 2 (UniProt Q8IZE3) | 0.001 | -0.185 | -0.055 | 0.031 | -0.047 | 0.021 | -0.053 | 0.173 | -0.09 | – | –
RICTOR isoform 3 (UniProt Q6R327) | 0.054 | – | – | 0.211 | 0.066 | – | 0.289 | -0.155 | 0.01 | 0.075 | 0.044
SCAMP2 (UniProt H3BUB6) | -0.392 | 0.021 | -0.311 | – | -0.364 | 0.129 | -0.267 | -0.118 | 0.154 | -0.31 | -0.175
RPS19 (UniProt M0R2L9) | -0.159 | 0.453 | – | – | – | -0.634 | – | – | – | – | –
RBM26 isoform 3 (UniProt Q5T8P6) | -0.046 | – | – | – | – | – | – | – | – | -0.079 | 0.103
SERINC1 (UniProt Q9NRX5) | -0.241 | 0.004 | -0.174 | – | 0.088 | 0.197 | 0.032 | 0.022 | 0.022 | -0.061 | -0.009
RAB3IL1 (UniProt E9PK89) | 0.11 | – | 0.018 | 0.112 | 0.049 | – | -0.234 | 0.016 | -0.039 | 0.062 | -0.023
SEMG2 (UniProt Q02383) | 0.046 | 0.651 | – | -0.073 | 0.066 | 0.001 | 0.051 | -0.067 | -0.048 | -0.013 | 0.033
RAB3D (UniProt O95716) | 0.113 | 0.032 | -0.007 | -0.126 | 0.055 | 0.027 | – | 0.051 | 0.004 | – | –
RPAIN isoform 8 (UniProt Q86UA6) | -0.044 | – | -0.093 | – | – | – | -0.012 | – | – | -0.017 | 0.014
SDHAF4 (UniProt Q5VUM1) | 0.07 | -0.111 | – | – | 0.076 | 0.04 | 0.005 | 0.108 | -0.018 | -0.016 | -0.021
RPS6KA5 (UniProt O75582) | – | -0.138 | – | – | -0.101 | 0.045 | -0.088 | 0.092 | -0.094 | – | –
SAMD4B (UniProt Q5PRF9) | – | – | – | -0.069 | – | – | 0.067 | – | – | -0.459 | 0.133
